“And” between values parts separate entries of the source, which are not always exact repeats. Identical values can stand only once. ± gives the standard deviation of the averaged measurements.
What follows are molecules tested on HCC1569 (assay: cell number relative to DMSO (% of DMSO); higher = more cells (less growth inhibition / toxicity)). Conditions: concentration: 10 µM; 24 h.
Outline: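 After 24 h at 37 °C with compounds at 10 µM, in triplicate, HCC1569 and TDF cells were fixed with 3.7% formaldehyde. Immunostaining used a rabbit anti-H1.0 antibody and an AlexaFluor 647 secondary, with DAPI, and six fields per well were imaged at ×10. H1.0 nuclear intensity or cell number is presented as percent of the plate control, from the median of replicates, with HCC1569 values smoothed for positional effects.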
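Note: TDF denotes transformed human dermal fibroblasts of mesenchymal origin.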

Row | SMILES | cell number
1 | CC(C)=CCC(O)C1=CC(=O)c2c(O)ccc(O)c2C1=O (stereo not given) [Shikonin] | 27
2 | CC1(C)SC2C(NC(=O)C(N)c3ccc(O)cc3)C(=O)N2C1C(=O)O (stereo not given) [Amoxicillin] | 107
3 | CC1=NN(c2ccccc2)C(=O)C1 | 101
4 | O=c1[nH]ccc2c(O)cccc12 [1,5-Isoquinolinediol] | 100
5 | CCCCN1CCC(n2c(=O)[nH]c3ccccc32)CC1.O=C(O)C(=O)O [NS 521 oxalate] | 98
6 | CN(C)C(=S)NN=C(c1ccccn1)c1ccccn1 [(Z)-di(2-pyridinyl)methanone N,N-dimethylthiosemicarbazone] | 75.1
7 | Nc1ncnc2c1ncn2C1CCCO1 (stereo not given) | 76.9
8 | CC12C=CC(=O)C=C1CCC1C2=CCC2(C)C(C(=O)CN3CCN(c4cc(N5CCCC5)nc(N5CCCC5)n4)CC3)CCC12.O=C(O)C=CC(=O)O (stereo not given) | 91.7 and 96.8
9 | CC=C(C)C(=O)OC1CC(C)=CC(=O)C2(C)CCC(O)(C(C)C)C12 (stereo not given) [Lapidin] | 104
10 | Oc1ccc(O)cc1 [Hydroquinone] | 74.9 ± 1.1
11 | O=C(CCc1ccc(O)cc1)c1c(O)cc(O)cc1O [Phloretin] | 97.73 ± 0.41
12 | CCCCCC(O)CCC1C(O)CC(=O)C1CCCCCCC(=O)O (stereo not given) [13,14-Dihydro-prostaglandin E1] | 97.1
13 | Clc1ccc(C(Cn2ccnc2)OCc2csc3c(Cl)cccc23)c(Cl)c1.O=[N+]([O-])O (stereo not given) | 88.9
14 | CCN(CC)CCNC(=O)c1ccc(NC(C)=O)cc1.Cl [N-Acetylprocainamide hydrochloride] | 104
15 | CCOC(=O)C1=CC(OC(CC)CC)C(NC(C)=O)C(N)C1 (stereo not given) [Oseltamivir] | 104
16 | Nc1nc(Nc2ccccc2)nc2c1ncn2C1OC(CO)C(O)C1O (stereo not given) [2-Phenylaminoadenosine] | 101
17 | CC(=O)O.O=C(NCC1CCCCN1)c1cc(OCC(F)(F)F)ccc1OCC(F)(F)F (stereo not given) [Flecainide acetate] | 102 ± 3.6
18 | CC[N+](CC)(CC)CCOc1cccc(OCC[N+](CC)(CC)CC)c1OCC[N+](CC)(CC)CC.[I-].[I-].[I-] [Gallamine triethiodide] | 101
19 | COc1cc(/C=C/C(=O)CC(=O)/C=C/c2ccc(O)cc2)ccc1O | 66.5
20 | Cc1cc(C)c(C=C2C(=O)Nc3ccccc32)[nH]1 | 102

Row | SMILES | cell number
21 | CCCCc1oc2ccccc2c1C(=O)c1cc(I)c(OCCN(CC)CC)c(I)c1.Cl [Amiodarone hydrochloride] | 98.5
22 | CN(CC=CC#CC(C)(C)C)Cc1cccc2ccccc12.Cl | 96.4
23 | CN1CCc2cccc3c2C1Cc1ccc(O)c(O)c1-3.Cl (stereo not given) [Apomorphine hydrochloride hemihydrate] | 89.9
24 | CC1CCC2(C(=O)O)CCC3(C)C(=CCC4C5(C)CCC(O)C(C)(C)C5CCC43C)C2C1C (stereo not given) [Ursolic acid] | 100
25 | COc1ccc(S(=O)(=O)N(CCO)c2ccccc2CN(C)CC=Cc2ccc(Cl)cc2)cc1 | 74.4
26 | NCC1OC(OC2C(CO)OC(OC3C(O)C(N)CC(N)C3OC3OC(CN)C(O)C(O)C3N)C2O)C(N)C(O)C1O (stereo not given) [Neomycin] | 99.58 ± 0.33
27 | c1ccc(-c2ccccn2)nc1 [2,2'-Bipyridyl] | 107
28 | COc1cccc(-c2cc(=O)c3ccccc3o2)c1N | 99.7 and 100 and 98.4
29 | CC(CN1c2ccccc2Sc2ccccc21)N(C)C.Cl (stereo not given) [Promethazine hydrochloride] | 105
30 | Cc1nn(C)c2nc(NNC(=O)Nc3cc(Cl)nc(Cl)c3)cc(C(C)C)c12 | 66
31 | CN1C(=O)CC(C(=O)O)C1c1cccnc1 (stereo not drawn) [Trans-4-Cotininecarboxylic acid] | 98.4
32 | CC(=O)C1CCC2C3CC=C4CC(OS(=O)(=O)[O-])CCC4(C)C3CCC12C.[Na+] (stereo not given) [Pregnenolone sulfate sodium] | 105
33 | O=C1c2c(O)cc(O)cc2O[C@H](c2cc(O)c(O)c(O)c2)[C@H]1O | 95.8
34 | O=C1NC(c2cccc([N+](=O)[O-])c2)=CCN1c1ccccc1O | 104
35 | CC(C)C(CO)Nc1nc(Nc2cccc(Cl)c2)c2ncn(C(C)C)c2n1 (stereo not given) [Purvalanol A] | 68.8 ± 4.3
36 | CC(=O)OCC[N+](C)(C)C [Acetylcholine] | 106
37 | CN1CCN2c3ccccc3Cc3ccccc3C2C1.Cl (stereo not given) [Mianserin hydrochloride] | 105
38 | Cc1c2c(c(O)c3c(O)cccc13)C(=O)OC2C1C(O)C(=O)C(C(N)=O)=C(O)C1N(C)C (racemic) | 93.9
39 | Cc1ccc(-c2c(-c3nn(C)c4ncnc(N5CC[C@H](N6CCCCC6)C5)c34)cnn2C)cc1 | 99.6
40 | Cl.c1ccc(CN2CCC3(CCCc4ccccc43)CC2)cc1 [L-687,384 hydrochloride] | 103

— the supplement of paper PMC7156485
